In the supplement of paper PMC11060735:
Counter-ions that a name gives are not always drawn. Screen size: about 1,800 compounds; about 50 (3%) showed activity. Only a selection was taken, and actives are over-represented in it overall. A number with no mark means an inactive call.

system: mouse p16Ink4a+/- lung fibroblasts (INKBRITE, bleomycin-injured); assay: percentage of GFP+ (p16Ink4a+) fibroblasts among all cells in well; higher = less depletion of p16Ink4a+ cells, active = 20 or less; details: 1 µM; 3 days

SMILES	percentage of GFP+
COc1ccccc1N1CCN(CCN2C(=O)CC3(CCCC3)CC2=O)CC1 [Bmy 7378 Dihydrochloride]	43.4%
N#Cc1ccc2[nH]c(O)c(-c3ccc(CN4CCOCC4)cn3)c2c1	40.8%
COc1cc(Nc2nc3ccccc3nc2NS(=O)(=O)c2ccc(NC(=O)c3ccc(C)c(OC)c3)cc2)cc(OC)c1	37.4%
CC(C)(F)C[C@H](N[C@@H](c1ccc(-c2ccc(S(C)(=O)=O)cc2)cc1)C(F)(F)F)C(=O)NC1(C#N)CC1 [Odanacatib]	44.3%
Nc1ccn([C@@H]2O[C@H](CO)[C@@H](O)C2(F)F)c(=O)n1 [Gemcitabine]	17.1% (active)
CCCC(C)NC(=O)c1ccc(Cl)c(Cl)c1 (stereo unspecified)	45.8%
Cc1ccc([N+](=O)[O-])cc1S(=O)(=O)N(C)/N=C/c1cnc2ccc(Br)cn12	3.79% (active)
Cc1ccc(NC(=O)c2ccc(CN3CCN(C)CC3)cc2)cc1Nc1nc(-c2cccnc2)cs1 [Masitinib]	30.8%
CCOC(=O)[C@H](CCc1ccccc1)N[C@H]1CS[C@H](c2cccs2)CN(CC(=O)O)C1=O [Temocapril]	45.2%
CNCC[C@H](Oc1cccc2ccccc12)c1cccs1 [Duloxetine]	33.8%
COC[C@H](NC(=O)c1cnc(C)s1)C(=O)N[C@@H](COC)C(=O)N[C@@H](Cc1ccccc1)C(=O)C1(C)CO1 (stereo partly drawn) [Oprozomib]	5.21% (active)
O=C[C@H](O)[C@@H](O)[C@H](O)[C@H](O)CO [D-glucose]	42.5%
CN[C@@H](C)C(=O)N[C@H](C(=O)N1CCC[C@H]1C(=O)Nc1snnc1-c1ccccc1)C1CCCCC1	21.9%
O=C(/C=C/c1ccccc1)NC(NC(=S)Nc1ccc(Cl)cc1)C(Cl)(Cl)Cl (stereo unspecified)	58.3%
CCCN1CCCC[C@H]1C(=O)Nc1c(C)cccc1C [Ropivacaine, Ropivacaine Hydrochloride]	46%
Cc1c(CN2CCN(C(=O)[C@H](C)O)CC2)sc2c(N3CCOCC3)nc(-c3cnc(N)nc3)nc12	34.5%
C[C@@H](NCCCc1cccc(C(F)(F)F)c1)c1cccc2ccccc12 [Cinacalcet]	33.2%
CO/N=C(/C(=O)N[C@H]1C(=O)N2C(C(=O)O)=C(Cn3ccc(=N)n3CCO)CS[C@H]12)c1csc(N)n1 [Cefoselis Sulfate]	17.3% (active)
COC1=C(OC)C(=O)C(CCCCCCCCCCO)=C(C)C1=O [Idebenone]	43.7%
CC(C)c1nc(N(C)S(C)(=O)=O)nc(-c2ccc(F)cc2)c1/C=C/[C@@H](O)C[C@@H](O)CC(=O)O [Rosuvastatin, Rosuvastatin Calcium]	41.7%
Nc1ccn([C@@H]2O[C@H](CO)[C@@H](O)[C@@H]2O)c(=O)n1 [Cytarabine]	26.8%

SMILES	percentage of GFP+
COc1cc2nccc(Oc3ccc(NC(=O)C4(C(=O)Nc5ccc(F)cc5)CC4)cc3)c2cc1OC [Cabozantinib]	29.6%
CN1CCN(C2=Nc3ccccc3Oc3ccc(Cl)cc32)CC1 [Loxapine]	51.2%
Nc1ccccc1NC(=O)c1ccc(CNC(=O)OCc2cccnc2)cc1 [Entinostat]	32%
Nc1ccn([C@@H]2O[C@H](CO)[C@@H](O)[C@H]2O)c(=O)n1 [Cytidine]	48.9%
Nc1cccc2c1CN(C1CCC(=O)NC1=O)C2=O (stereo unspecified) [Lenalidomide]	46%
O=C1c2c(O)cccc2[C@H]([C@@H]2O[C@H](CO)[C@@H](O)[C@H](O)[C@H]2O)c2cc(CO)cc(O)c21 [Aloin]	20.8%
Cn1c(=O)c2c(ncn2CC2OCCO2)n(C)c1=O [Doxofylline]	41%
CC(C)Cc1ccc(C(C)C(=O)O)cc1 (racemic)	48.8%
CN1c2cc(O)c(N=NC(N)=O)cc2CC1S(=O)(=O)O (stereo unspecified) [Carbazochrome sodium sulfonate]	43%
COc1cc(/C=C/C(=O)/C=C(O)/C=C/c2ccc(O)c(OC)c2)ccc1O	38.1%
CC(C)CN(C[C@@H](O)[C@H](Cc1ccccc1)NC(=O)O[C@H]1CO[C@H]2OCC[C@H]21)S(=O)(=O)c1ccc(N)cc1 [Darunavir]	45.7%
O=c1c(-c2ccc(O)cc2)coc2cc(O)cc(O)c12 [Genistein]	47.5%
N#CC[C@H](C1CCCC1)n1cc(-c2ncnc3[nH]ccc23)cn1 [Ruxolitinib]	44.6%
CC(C)n1c(/C=C/[C@@H](O)C[C@@H](O)CC(=O)O)c(-c2ccc(F)cc2)c2ccccc21 [Fluvastatin]	19.7% (active)
CN(C)c1ccc(C(=O)NCCCCCCC(=O)NO)cc1	30.4%
Nc1nc(O)c2ncn(COCCO)c2n1 [Aciclovir]	45.4%
Cc1cc(C#N)cc(C)c1Oc1nc(Nc2ccc(C#N)cc2)nc(N)c1Br [Etravirine]	35%
O=C(O)C[C@H](O)C[C@H](O)/C=C/c1c(C2CC2)nc2ccccc2c1-c1ccc(F)cc1 [Pitavastatin Calcium]	22.1%
Cc1c(-c2ccc(O)cc2)n(Cc2ccc(OCCN3CCCCCC3)cc2)c2ccc(O)cc12 [Bazedoxifene]	47.1%
O=C(c1ccc(OCCN2CCCCC2)cc1)c1c(-c2ccc(O)cc2)sc2cc(O)ccc12 [Raloxifene]	16.8% (active)
